Screening data: PubChem, several laboratories
Insulin prom up = insulin promoter activators in MIN6 cells, imaging, high-content screening, mouse beta cells | MIN6 insulin promoter-GFP reporter; hits give high values | z-score at 5 µM | actives 0.3% (n = 190,000) | AID 1625, 2009;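 active = z-score above 3 at 5 µM with at least 500 cells counted in the well; inconclusive = wells under 500 cells, flagged as cytotoxic or low count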
INS promoter inh = inhibitors of insulin promoter-driven GFP, primary screen, imaging, TRM-6 cells (human fetal islet line), eGFP reporter, cell count. reporter expression induced with tamoxifen. inhibition, % at 2 µM. actives 0.9% (n = 130,000). AID 1273, 2008;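 active = inhibition above the mean plus 3 SD, with well images judged a real hit on visual review, cut at about 60% in these data, passing the limit was not always enough; inconclusive = inhibition over the cutoff but images rejected on review; inactive = inhibition not above the cutoff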
L major viab = Leishmania major promastigote growth inhibition, primary screen; AID 1063, 2008; Leishmania major promastigotes, resazurin fluorescence viability; actives 9% (n = 200,000); inhibition, % at 10 µM; in the data active = inhibition above about 50%;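 also: promastigotes grown with compound for 44 hours at 28 °C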
ROMK primary = ROMK potassium channel modulators, primary screen, cell-based, thallium flux, MLSMR library. ATP-sensitive inward rectifier potassium channel 1 (Homo sapiens), P48048. Tet-inducible ROMK, thallium flux fluorescence; actives lie on both sides. B-score at 10 µM. actives 2% (n = 130,000);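 active = signal ratio slope over the read window, or its plate-corrected B-score, at least 3 SD from the plate mean, either direction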;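 also: B-score of the F/F0 ratio slope over 7 to 12 s after thallium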
WT yeast gro inh = growth inhibition of WT strain, primary screen, mitochondrial fusion inhibitor project, WT and mutant strains, chemical genetic. mitochondrial fusion phenotypic screen. inhibition, % at 10 µM. actives 2.1% (n = 190,000). AID 1362, 2008; in the data active = inhibition above about 58%; tested in S. cerevisiae
KCC2 mod = KCC2 cotransporter modulators, thallium flux, primary screen, cell-based, HEK293 KCC2, FluoZin-2 fluorescence, MLSMR. Solute carrier family 12 member 5 (Homo sapiens), Q9H2X9. actives 2.2% (n = 190,000). AID 1456, 2008. B-score of Tl+ flux slope (higher = more flux/activation; lower = inhibition) at 10 µM. KCC2 cells, thallium flux FluoZin-2 fluorescence;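 active = thallium flux slope and its plate-corrected score both differing from the plate sample mean at a set confidence after two filtering rounds, in either direction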;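 also: slope of fluorescence scaled to starting intensity during 10 to 20 s after thallium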
KCC2 sec1 = KCC2 modulators in sodium-free buffer, confirmation, cell-based, HEK293 KCC2, thallium flux, secondary assay | AID 1713, 2009 | shares compounds with KCC2 mod | actives 15% (n = 3,700) | normalised thallium flux (F/F0 slope) at 10 µM | FluoZin2 fluorescence; hits give high values;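 active = thallium flux slope above the same plate's solvent-only control mean plus 3 SD; inconclusive = the two replicate wells disagree; inactive = no significant difference from solvent-only control wells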
KCC2 bumet counter = thallium flux persisting under bumetanide in KCC2 cells, confirmation, counter-screen for KCC2 modulator project, cell-based, HEK293 KCC2, FluoZin2, secondary assay 3. shares compounds with KCC2 mod. HEK293-KCC2 + bumetanide/ouabain; hits give high values. normalized thallium flux at 10 µM. actives 49% (n = 3,700). AID 1714, 2009;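 active = thallium entry rate above the same plate's blocked-transporter control wells by more than 3 SD; inconclusive = the two repeat wells disagree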;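 also: raw slope of fluorescence over initial fluorescence between 10 and 20 s after thallium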
KCC2 secondary2 = KCC2 modulators without ouabain present, confirmation, cell-based, HEK293 KCC2, thallium flux, FluoZin2, secondary assay 2; actives 23% (n = 3,700); shares compounds with KCC2 mod; normalized thallium flux at 10 µM; thallium flux FluoZin2 fluorescence; actives lie on both sides; F/F0 rise rate, 10–20 s post-thallium;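 active = thallium flux slope more than 3 SD above or below the plate's solvent-only control mean, mostly below; inconclusive = the two repeat wells disagreed; inactive = no significant shift from solvent-only controls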;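 also: raw slope with 0.1% DMSO as baseline and bumetanide as block control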
HEK counter1 = thallium flux modulation in parental HEK cells, confirmation, counter-screen for KCC2 modulator project, cell-based, counterscreen 1. AID 1716, 2009. thallium flux rate (normalised fluorescence) at 10 µM. actives 46% (n = 3,700). HEK293 parental cells, thallium flux FluoZin2, ouabain; baseline-ratio fluorescence slope, 10–20 s after thallium. shares compounds with KCC2 mod;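 active = thallium flux rate significantly above the same plate's solvent-only control wells, beyond their mean plus 3 SD; inconclusive = the two replicate wells gave conflicting results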
KCC2 retest ouab = KCC2 inhibitors and activators, ouabain retest, confirmation, HEK-KCC2 cells | raw Tl+ flux slope (below DMSO = inhibition, above = activation) at 10 µM | actives 48% (n = 3,700) | HEK293-KCC2, thallium flux FluoZin2 fluorescence; bidirectional: low = inhibitor, high = activator | AID 1717, 2009 | shares compounds with KCC2 mod;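 active = thallium flux slope beyond 3 SD from same-plate DMSO control mean in most replicates, usually higher, sometimes lower; inconclusive = repeat tests gave conflicting results; inactive = no significant difference from controls in most replicates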;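 also: slope of initial-normalized fluorescence between seconds 10 and 20 after thallium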
HEK counter2 = native HEK Tl+ uptake effects, second counter-screen – HEK cells, counterscreen 2, counter-screen for KCC2 modulator project, confirmation | shares compounds with KCC2 mod | HEK293 parental, thallium flux FluoZin-2 fluorescence slope | AID 1718, 2009 | actives 33% (n = 3,700) | thallium flux slope at 10 µM;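 active = thallium flux slope above the same plate's solvent-control mean plus 3 SD in both duplicate wells; inconclusive = duplicate wells that disagreed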;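 also: run without ouabain in cells lacking the KCC2 cotransporter; slope of fluorescence scaled to its starting value between 10 and 20 s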
Active calls of the source: *. Only some compounds are listed: those with a hit (about 12% of all), similar ones and a draw of the others.

For O=C(NCc1cccc(C(F)(F)F)c1)C1CC(c2ccccc2[N+](=O)[O-])=NO1 (stereo not given) the results were Insulin prom up 1.4, INS promoter inh 20, L major viab -6, WT yeast gro inh 2 and KCC2 mod -1.3.
CCOc1ccccc1N(CC(=O)Nc1ccc2c(c1)OCO2)S(C)(=O)=O was read as Insulin prom up -0.21, L major viab -3, WT yeast gro inh 4 and KCC2 mod -0.96.
Screening CC1=C(/C=C/C(C)=N\NC(=O)c2ccncc2)C(C)(C)CCC1 returned Insulin prom up -0.24, INS promoter inh -17, L major viab 81*, ROMK primary -0.48, WT yeast gro inh 4, KCC2 mod 15*, KCC2 sec1 0.005, KCC2 bumet counter 0.032*, KCC2 secondary2 inconclusive, HEK counter1 0.024*, KCC2 retest ouab 0.033* and HEK counter2 0.026*.
`O=C(Cc1csc(Nc2nc(=S)[nH]c3ccccc23)n1)N1CCN(c2cccc(C(F)(F)F)c2)CC1` gave Insulin prom up -0.65, INS promoter inh 21, L major viab 1, ROMK primary 0.51, WT yeast gro inh 12, KCC2 mod 12*, KCC2 sec1 0.007, KCC2 bumet counter 0.014*, KCC2 secondary2 0.036, HEK counter1 0.022*, KCC2 retest ouab 0.027* and HEK counter2 0.018*.
O=C(Nc1cc(=O)[nH]c2nc(-c3ccccc3)nn12)c1ccccc1Cl was read as Insulin prom up 1.7, ROMK primary -0.56, KCC2 mod -3.2*, KCC2 sec1 0.0081, KCC2 bumet counter 0.0066, KCC2 secondary2 0.03, HEK counter1 0.0068, KCC2 retest ouab inconclusive and HEK counter2 inconclusive.
For N=C1SCC(=O)N1c1ncc(Cc2cccc(Cl)c2)s1 the results were INS promoter inh -408, L major viab -13, ROMK primary -0.3, WT yeast gro inh 62, KCC2 mod 8.1*, KCC2 sec1 inconclusive, KCC2 bumet counter 0.019*, KCC2 secondary2 0.032, HEK counter1 0.02*, KCC2 retest ouab 0.031* and HEK counter2 inconclusive.
Screening COc1ccc(OCCC(=O)Nc2nccs2)cc1 returned Insulin prom up -0.03, L major viab -3, WT yeast gro inh 4 and KCC2 mod -0.19.
Screening O=c1c(Cc2ccc(Cl)cc2Cl)c(O)ccn1Cc1ccc(Cl)cc1 returned Insulin prom up 0.91, INS promoter inh -52, L major viab 15, WT yeast gro inh 21 and KCC2 mod -0.71.
Screening O=C1c2ccccc2-c2cccc(NS(=O)(=O)c3ccc(C(F)(F)F)cc3)c21 returned Insulin prom up 0.14, INS promoter inh -46, L major viab -5, WT yeast gro inh 22, KCC2 sec1 inconclusive, KCC2 bumet counter 0.076*, KCC2 secondary2 inconclusive, HEK counter1 0.023*, KCC2 retest ouab 0.039* and HEK counter2 0.016*.
CN(CCC#N)C(=O)COC(=O)c1ccc(Cl)cc1O was read as Insulin prom up -0.28, INS promoter inh 11, L major viab -8, ROMK primary -0.12, WT yeast gro inh 3 and KCC2 mod -0.15.
For O=C(N1CCOCC1)n1nnc2ccccc21 the results were Insulin prom up 1.7, L major viab 5, WT yeast gro inh -10, KCC2 mod 7.5*, KCC2 sec1 0.0066, KCC2 bumet counter inconclusive, KCC2 secondary2 0.027, HEK counter1 0.0078, KCC2 retest ouab 0.019 and HEK counter2 0.01.
O=S(=O)(c1ccccc1)N1CCC(N2CCN(c3ccccc3)CC2)CC1 was read as Insulin prom up -0.05 and ROMK primary 0.019.
`O=C(CNS(=O)(=O)c1c(Cl)cccc1Cl)OCc1csc(-c2ccccc2)n1` gave Insulin prom up 0.1, INS promoter inh -10, L major viab 57*, ROMK primary -0.98, WT yeast gro inh 20, KCC2 mod -4.1*, KCC2 sec1 0.0065, KCC2 bumet counter 0.0042, KCC2 secondary2 0.023*, HEK counter1 inconclusive, KCC2 retest ouab 0.015* and HEK counter2 0.0093.
O=C(N/N=C(\c1ccccc1)c1ccccn1)c1cccc([N+](=O)[O-])c1 was read as Insulin prom up -2.8, INS promoter inh -150, L major viab 100*, WT yeast gro inh 43, KCC2 mod 12*, KCC2 sec1 inconclusive, KCC2 bumet counter 0.028*, KCC2 secondary2 0.036, HEK counter1 0.02*, KCC2 retest ouab 0.031* and HEK counter2 0.021*.
For CCCCn1c(N2CCC(Cc3ccccc3)CC2)nc2c1c(=O)[nH]c(=O)n2C the results were Insulin prom up -0.76, L major viab 78*, WT yeast gro inh 68*, KCC2 mod -4.9*, KCC2 sec1 0.0073, KCC2 bumet counter 0.0052, KCC2 secondary2 0.035, HEK counter1 inconclusive, KCC2 retest ouab inconclusive and HEK counter2 0.011.
For COc1ccc(CCNC(=O)C23CCC(C)(C(=O)C2Br)C3(C)C)cc1OC (stereo not given) the results were Insulin prom up 0.6, ROMK primary 1.4 and KCC2 mod -0.098.
